From PubChem BioAssay
Calls of active or inactive are those of the source.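 The calls were made as follows, unless noted: active = compound raises insulin release from rat beta cells at 5 mM glucose, no numeric limit stated; inactive = the rest.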

assay: stimulators of insulin release from INS-1E, primary screen, cell-based, 5 mM glucose, NPC library (AID 1117329); settings: rat INS-1E insulin secretion, at 10 µM, stronger effect = higher value; also: reference of the scale not given here

| Compound | insulin secretion stimulation |
| --- | --- |
| Cc1cc(=O)c2c(O)c3c(O)cc(=O)c4c3c3c(cc(O)c1c23)C(C)(C)C=4O | 0.4% (inactive) |
| CC(C)OC(=O)OCOP(=O)(CO[C@H](C)Cn1cnc2c(N)ncnc21)OCOC(=O)OC(C)C | 13.8% (inactive) |
| O=C(O)c1ccc(-n2nc(-c3ccccc3O)nc2-c2ccccc2O)cc1 | 0.8% (inactive) |
| COc1ccc(-c2ccc3cc(C(=O)O)ccc3c2)cc1C12CC3CC(CC(C3)C1)C2 | 0.9% (inactive) |
| COCCCN1CCC(NC(=O)c2cc(Cl)c(N)c3c2OCC3)CC1 | 1% (inactive) |
| CCOC(=O)c1c(C)n(C)c2ccc(O)cc12 | 0.5% (inactive) |
| NCCCC(N)(C(=O)O)C(F)F (stereo not given) | -2.2% (inactive) |
| CN1CCCN=C1/C=C/c1cccs1 | 0.75% (inactive) |
| CC(=O)N[C@H]1[C@H]([C@H](O)[C@H](O)CO)OC(C(=O)O)=C[C@@H]1N=C(N)N | -2.6% (inactive) |
| O=[N+]([O-])c1cncn1CCN1CCOCC1 | 0.4% (inactive) |
| C=CC(=O)Nc1cc2c(Nc3ccc(F)c(Cl)c3)ncnc2cc1OCCCN1CCOCC1 | 1.6% (inactive) |
| Cc1ccc(C(=O)c2cc(O)c(O)c([N+](=O)[O-])c2)cc1 | -0.8% (inactive) |
| Cc1nnc(C(=O)NC(C)(C)c2nc(C(=O)NCc3ccc(F)cc3)c(O)c(=O)n2C)o1 | 2.5% (inactive) |
| Cc1ccccc1C(=O)Nc1ccc(C(=O)N2CCCC(O)c3cc(Cl)ccc32)c(C)c1 (stereo not given) | 0.15% (inactive) |
| COc1ccc2cccc(CCNC(C)=O)c2c1 | -1.5% (inactive) |
| Cc1cc2c(cc1CC(=O)c1sccc1S(=O)(=O)Nc1onc(C)c1Cl)OCO2 | -0.3% (inactive) |
| C[C@]12CCC(=O)C=C1[C@@H]1C[C@@H]1[C@H]1[C@@H]3[C@@H]4C[C@@H]4[C@@]4(CCC(=O)O4)[C@@]3(C)CC[C@@H]12 | 1.5% (inactive) |
| CCC1=C[C@@H]2CN(C1)Cc1c([nH]c3ccccc13)[C@@](C(=O)OC)(c1cc3c(cc1OC)N(C)[C@H]1[C@@](O)(C(=O)OC)[C@H](OC(C)=O)[C@]4(CC)C=CCN5CC[C@]31[C@@H]54)C2 | 2.25% (inactive) |
| CC1(C)CCC(C)(C)c2cc(NC(=O)c3ccc(C(=O)O)cc3)ccc21 | -0.4% (inactive) |
| Cc1ccc(Nc2nccc(N(C)c3ccc4c(C)n(C)nc4c3)n2)cc1S(N)(=O)=O | 4.9% (inactive) |

| Compound | insulin secretion stimulation |
| --- | --- |
| Clc1ccc(C(Cn2ccnc2)OCc2ccc(Sc3ccccc3)cc2)c(Cl)c1 (stereo not given) | 6.2% (inactive) |
| CNC(=O)c1ccccc1Sc1ccc2c(/C=C/c3ccccn3)n[nH]c2c1 | 4.65% (inactive) |
| CCOC(=O)c1ccc(C#Cc2ccc3c(c2)C(C)(C)CCS3)nc1 | -1.4% (inactive) |
| CC(=O)OCC(=O)[C@@]12N=C(C)O[C@@H]1C[C@H]1[C@@H]3CCC4=CC(=O)C=C[C@]4(C)[C@H]3[C@@H](O)C[C@@]12C | 2.95% (inactive) |
| O=P(O)(O)C(O)(Cn1ccnc1)P(=O)(O)O | 0.2% (inactive) |
| O=c1cc(O)c(Cl)c[nH]1 | -1.9% (inactive) |
| Clc1ccc(C(Cn2ccnc2)OCc2c(Cl)cccc2Cl)c(Cl)c1 (stereo not given) | 3.1% (inactive) |
| CC(C)(C)C(=O)Oc1ccc(S(=O)(=O)Nc2ccccc2C(=O)NCC(=O)O)cc1 | 0% (inactive) |
| N[C@@H](Cc1c[nH]c2ccc(O)cc12)C(=O)O | 2.1% (inactive) |
| O=C(Nc1ccc(S(=O)(=O)N2CCOCC2)cc1)c1cc(Cl)ccc1NS(=O)(=O)c1ccc(Cl)s1 | 3.7% (inactive) |
| CCCCN(CCCC)CC(O)c1cc(Cl)cc2c1-c1ccc(Cl)cc1/C2=C/c1ccc(Cl)cc1 (stereo not given) | -0.3% (inactive) |
| N#Cc1c(N(CC(=O)O)CC(=O)O)sc(C(=O)O)c1CC(=O)O | 4.8% (inactive) |
| N=C(N)c1ccc2cc(OC(=O)c3ccc(N=C(N)N)cc3)ccc2c1 | 1.85% (inactive) |
| COC(c1ccccc1)(c1ccccc1)[C@H](Oc1nc(C)cc(C)n1)C(=O)O | 4.3% (inactive) |
| NC(=O)c1ncn([C@@H]2O[C@H](CO)[C@@H](O)[C@H]2O)c1N | -2.3% (inactive) |
| c1cnc2cc3c(cc2n1)C1CNCC3C1 | 0.7% (inactive) |
| CC(C(=O)O)c1ccc2c(c1)CC(=O)c1ccccc1S2 (stereo not given) | 5.5% (inactive) |
| CN(C)C(=O)COC(=O)Cc1ccc(OC(=O)c2ccc(N=C(N)N)cc2)cc1 | -0.35% (inactive) |
| CCCCc1oc2ccc(NS(C)(=O)=O)cc2c1C(=O)c1ccc(OCCCN(CCCC)CCCC)cc1 | 2.1% (inactive) |
| CC(C)C[C@H](NC(=O)[C@H](CCc1ccccc1)NC(=O)CN1CCOCC1)C(=O)N[C@@H](Cc1ccccc1)C(=O)N[C@@H](CC(C)C)C(=O)[C@@]1(C)CO1 | 6.05% (inactive) |

assay: growth inhibition of GSK3B-pretreated HCT116 cells – cell-based, CellTiter-Glo, 0.2 to 20 µM (AID 1117336;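 active = compounds lowering colon cancer cell viability after pretreatment blocking the GSK3B kinase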); settings: HCT116 viability after GSK3B inhibitor, at 20 µM, stronger effect = higher value

| Compound | viability decrease |
| --- | --- |
| Cc1cc(=O)c2c(O)c3c(O)cc(=O)c4c3c3c(cc(O)c1c23)C(C)(C)C=4O | 117% (active) |
| CC(C)OC(=O)OCOP(=O)(CO[C@H](C)Cn1cnc2c(N)ncnc21)OCOC(=O)OC(C)C | 2.2% (inactive) |
| O=C(O)c1ccc(-n2nc(-c3ccccc3O)nc2-c2ccccc2O)cc1 | 112% (active) |
| COc1ccc(-c2ccc3cc(C(=O)O)ccc3c2)cc1C12CC3CC(CC(C3)C1)C2 | 118% (active) |
| COCCCN1CCC(NC(=O)c2cc(Cl)c(N)c3c2OCC3)CC1 | -4.2% (inactive) |
| CCOC(=O)c1c(C)n(C)c2ccc(O)cc12 | -5.75% (inactive) |
| NCCCC(N)(C(=O)O)C(F)F (stereo not given) | 6.2% (inactive) |
| CN1CCCN=C1/C=C/c1cccs1 | 6.6% (inactive) |
| CC(=O)N[C@H]1[C@H]([C@H](O)[C@H](O)CO)OC(C(=O)O)=C[C@@H]1N=C(N)N | -14.4% (inactive) |
| O=[N+]([O-])c1cncn1CCN1CCOCC1 | -4.6% (inactive) |
| C=CC(=O)Nc1cc2c(Nc3ccc(F)c(Cl)c3)ncnc2cc1OCCCN1CCOCC1 | 108% (active) |
| Cc1ccc(C(=O)c2cc(O)c(O)c([N+](=O)[O-])c2)cc1 | 43.7% (active) |
| Cc1nnc(C(=O)NC(C)(C)c2nc(C(=O)NCc3ccc(F)cc3)c(O)c(=O)n2C)o1 | -5.9% (inactive) |
| Cc1ccccc1C(=O)Nc1ccc(C(=O)N2CCCC(O)c3cc(Cl)ccc32)c(C)c1 (stereo not given) | 52.2% (active) |
| COc1ccc2cccc(CCNC(C)=O)c2c1 | 2.7% (inactive) |
| Cc1cc2c(cc1CC(=O)c1sccc1S(=O)(=O)Nc1onc(C)c1Cl)OCO2 | 2.7% (inactive) |
| C[C@]12CCC(=O)C=C1[C@@H]1C[C@@H]1[C@H]1[C@@H]3[C@@H]4C[C@@H]4[C@@]4(CCC(=O)O4)[C@@]3(C)CC[C@@H]12 | 2.2% (inactive) |
| CCC1=C[C@@H]2CN(C1)Cc1c([nH]c3ccccc13)[C@@](C(=O)OC)(c1cc3c(cc1OC)N(C)[C@H]1[C@@](O)(C(=O)OC)[C@H](OC(C)=O)[C@]4(CC)C=CCN5CC[C@]31[C@@H]54)C2 | 103% (active) |
| CC1(C)CCC(C)(C)c2cc(NC(=O)c3ccc(C(=O)O)cc3)ccc21 | 77.6% (active) |
| Cc1ccc(Nc2nccc(N(C)c3ccc4c(C)n(C)nc4c3)n2)cc1S(N)(=O)=O | 20.9% (inactive) |

| Compound | viability decrease |
| --- | --- |
| Clc1ccc(C(Cn2ccnc2)OCc2ccc(Sc3ccccc3)cc2)c(Cl)c1 (stereo not given) | 110% (active) |
| CNC(=O)c1ccccc1Sc1ccc2c(/C=C/c3ccccn3)n[nH]c2c1 | 21% (inactive) |
| CCOC(=O)c1ccc(C#Cc2ccc3c(c2)C(C)(C)CCS3)nc1 | 91.1% (active) |
| CC(=O)OCC(=O)[C@@]12N=C(C)O[C@@H]1C[C@H]1[C@@H]3CCC4=CC(=O)C=C[C@]4(C)[C@H]3[C@@H](O)C[C@@]12C | 0.4% (inactive) |
| O=P(O)(O)C(O)(Cn1ccnc1)P(=O)(O)O | -1.1% (inactive) |
| O=c1cc(O)c(Cl)c[nH]1 | 28% (inactive) |
| Clc1ccc(C(Cn2ccnc2)OCc2c(Cl)cccc2Cl)c(Cl)c1 (stereo not given) | 110% (active) |
| CC(C)(C)C(=O)Oc1ccc(S(=O)(=O)Nc2ccccc2C(=O)NCC(=O)O)cc1 | 66% (active) |
| N[C@@H](Cc1c[nH]c2ccc(O)cc12)C(=O)O | -0.3% (inactive) |
| O=C(Nc1ccc(S(=O)(=O)N2CCOCC2)cc1)c1cc(Cl)ccc1NS(=O)(=O)c1ccc(Cl)s1 | 118% (active) |
| CCCCN(CCCC)CC(O)c1cc(Cl)cc2c1-c1ccc(Cl)cc1/C2=C/c1ccc(Cl)cc1 (stereo not given) | 9.1% (inactive) |
| N#Cc1c(N(CC(=O)O)CC(=O)O)sc(C(=O)O)c1CC(=O)O | -2.4% (inactive) |
| N=C(N)c1ccc2cc(OC(=O)c3ccc(N=C(N)N)cc3)ccc2c1 | 4.1% (inactive) |
| COC(c1ccccc1)(c1ccccc1)[C@H](Oc1nc(C)cc(C)n1)C(=O)O | -12.3% (inactive) |
| NC(=O)c1ncn([C@@H]2O[C@H](CO)[C@@H](O)[C@H]2O)c1N | -16.2% (inactive) |
| c1cnc2cc3c(cc2n1)C1CNCC3C1 | -3.9% (inactive) |
| CC(C(=O)O)c1ccc2c(c1)CC(=O)c1ccccc1S2 (stereo not given) | -7.1% (inactive) |
| CN(C)C(=O)COC(=O)Cc1ccc(OC(=O)c2ccc(N=C(N)N)cc2)cc1 | 16.9% (inactive) |
| CCCCc1oc2ccc(NS(C)(=O)=O)cc2c1C(=O)c1ccc(OCCCN(CCCC)CCCC)cc1 | 99.1% (active) |
| CC(C)C[C@H](NC(=O)[C@H](CCc1ccccc1)NC(=O)CN1CCOCC1)C(=O)N[C@@H](Cc1ccccc1)C(=O)N[C@@H](CC(C)C)C(=O)[C@@]1(C)CO1 | 117% (active) |
